Data published in PubChem BioAssay (EPA / NIEHS).
Some compounds were tested as several samples or in several runs, with calls that do not always agree. Activity calls are given as the source filed them. Rule for the calls: active = hit-call score of the fitted dose curve at least 0.9, where 1 is the maximum; inactive = score below 0.9.

What was measured:
[1] = ATG_NFI_CIS: Attagene CIS-FACTORIAL HepG2 Assay for human Nuclear Factor I (NFI) (AID 2282989); settings: HepG2 cis-regulatory reporter, NFI response element transcription; actives raise or lower the signal
Procedure, shortened: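 After transient transfection of HepG2 with cis-promoter reporter constructs and 24 h dosing, RNA is reverse-transcribed, amplified, 6-FAM end-labelled and HpaI-digested before capillary analysis. Bidirectional curve fitting against DMSO.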

[2] = target: Myc proto-oncogene protein (Homo sapiens) (UniProt P01106); assay: ATG_Myc_CIS: Attagene CIS-FACTORIAL HepG2 Assay for human Myelocytomatosis (Myc) Proto-Oncogene Transcription Factor (AID 2282990); settings: HepG2, Attagene cis-reporter transcription factor activity; actives raise or lower the signal
Sequence of Myc proto-oncogene protein (Homo sapiens) (P01106 whole entry, looked up, the tested form may be a part): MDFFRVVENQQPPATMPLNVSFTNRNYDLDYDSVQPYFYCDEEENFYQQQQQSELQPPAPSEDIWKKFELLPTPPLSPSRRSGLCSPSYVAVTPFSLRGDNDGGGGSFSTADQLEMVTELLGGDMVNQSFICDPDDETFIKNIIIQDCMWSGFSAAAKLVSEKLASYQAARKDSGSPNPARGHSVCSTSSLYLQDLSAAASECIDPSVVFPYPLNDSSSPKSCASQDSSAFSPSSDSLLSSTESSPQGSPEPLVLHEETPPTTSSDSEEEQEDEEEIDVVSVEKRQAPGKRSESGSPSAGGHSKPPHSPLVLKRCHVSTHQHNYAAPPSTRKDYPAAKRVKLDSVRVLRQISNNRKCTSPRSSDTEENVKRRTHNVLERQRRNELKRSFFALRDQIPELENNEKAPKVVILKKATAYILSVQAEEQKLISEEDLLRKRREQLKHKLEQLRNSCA
Procedure, shortened: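 After 24 h chemical treatment of HepG2 cells carrying multiplexed cis-regulated reporter constructs, reporter transcripts quantified by RT-PCR and capillary electrophoresis of fluorescent fragments. Gain or loss fitted against DMSO baseline.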

[3] = ATG_NF_kB_CIS: Attagene CIS-FACTORIAL HepG2 Assay for human Nuclear Factor Kappa B (NF-kB) (AID 2282991); settings: HepG2 Attagene cis-factorial NF-kB reporter mRNA; actives raise or lower the signal
Procedure, shortened: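 HepG2 cells transiently transfected with multiplexed cis-element reporter units measuring endogenous transcription factor activity; reporter mRNA read 24 h after dosing by RT-PCR, fluorescent labelling, HpaI digestion and capillary electrophoresis. Bidirectional fit against DMSO baseline.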

[4] = ATG_NRF2_ARE_CIS: Attagene CIS-FACTORIAL HepG2 Assay for human Nuclear Factor Erythroid 2 Related Factor 2 (NFR2) response to Antioxidant Response Elements (ARE) (AID 2282992); settings: HepG2 Attagene ARE/NRF2 reporter, transcription factor activity; actives raise or lower the signal
Procedure, shortened: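 Transient MRTU transfection of HepG2; 24 h compound exposure; TriZol RNA, RT with oligo(dT), PCR, 6-FAM primer extension, HpaI cut, CE. Bidirectional fit vs DMSO.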

[5] = ATG_Oct_MLP_CIS: Attagene CIS-FACTORIAL HepG2 Assay for human Octamer-Binding Transcription Factor (Oct) (AID 2282993); settings: HepG2 Attagene cis-factorial Oct reporter, mRNA; actives raise or lower the signal
Procedure, shortened: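 Cells of the HepG2 line express promoter-controlled reporter sequences whose mRNA levels, after 24 h treatment, are measured by RT-PCR and capillary electrophoresis. Increases and decreases are scored relative to DMSO.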

[6] = target: Cellular tumor antigen p53 (Homo sapiens) (UniProt P04637); assay: ATG_p53_CIS: Attagene CIS-FACTORIAL HepG2 Assay for human p53 Transcription Factor (AID 2282994); settings: HepG2 p53 cis-element reporter, Attagene mRNA; actives raise or lower the signal
Sequence of Cellular tumor antigen p53 (Homo sapiens) (P04637 whole entry, looked up): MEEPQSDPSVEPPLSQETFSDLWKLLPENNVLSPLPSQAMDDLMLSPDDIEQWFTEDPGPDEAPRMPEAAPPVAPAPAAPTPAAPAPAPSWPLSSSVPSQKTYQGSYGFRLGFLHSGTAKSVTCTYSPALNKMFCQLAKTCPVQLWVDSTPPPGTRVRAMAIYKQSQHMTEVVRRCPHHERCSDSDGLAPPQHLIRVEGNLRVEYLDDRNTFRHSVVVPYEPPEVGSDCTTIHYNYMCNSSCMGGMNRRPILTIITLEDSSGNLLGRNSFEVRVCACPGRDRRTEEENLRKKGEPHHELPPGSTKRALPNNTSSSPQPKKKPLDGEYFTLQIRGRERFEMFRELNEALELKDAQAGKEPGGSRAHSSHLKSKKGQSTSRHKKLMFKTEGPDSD
Procedure, shortened: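 HepG2, transient MRTU transfection (cis promoter elements, endogenous TFs); 24 h dosing; RNA isolation, RT-PCR, 6-FAM primer extension, HpaI digest, CE fluorescence; bidirectional fit vs DMSO.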

[7] = BSK_3C_TissueFactor: BioMAP Diversity Plus: 3C Assay for Tissue Factor Biomarker Activity (AID 2282997); settings: BioMAP 3C HUVEC, tissue factor biomarker readout; actives raise or lower the signal
Procedure, shortened: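 ELISA read-out of Tissue Factor levels on human umbilical vein endothelium collected 24 h after chemical dosing. Gain or loss of signal was fitted relative to DMSO.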

[8] = BSK_3C_uPAR: BioMAP Diversity Plus: 3C Assay for Urokinase-type plasminogen activator receptor (uPAR) Biomarker Activity (AID 2282998); settings: BioMAP 3C HUVEC, uPAR biomarker ELISA; actives raise or lower the signal
Procedure, shortened: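 Endothelial primary cells of human umbilical vein origin received test chemical; 24 h later uPAR was assayed by ELISA. Fitting was bidirectional, DMSO as negative control.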

[9] = BSK_3C_VCAM1: BioMAP Diversity Plus: 3C Assay for Vascular cell adhesion molecule 1 (VCAM1) Biomarker Activity (AID 2282999); settings: BioMAP 3C HUVEC, VCAM1 ELISA, cytokine-stimulated; actives raise or lower the signal
Procedure, shortened: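 Endothelial cells from human umbilical vein are treated with test chemical. At 24 h, VCAM-1 is measured by ELISA, and responses in either direction are fitted relative to DMSO.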

[10] = BSK_4H_Eotaxin3: BioMAP Diversity Plus: 4H Assay for Eotaxin 3 Biomarker Activity (AID 2283000); settings: primary human endothelial cells (HUVEC); actives raise or lower the signal
Procedure, shortened: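 Chemicals were added to human umbilical vein endothelium cultures, and Eotaxin-3 was quantified by ELISA at 24 h. Values were derived by bidirectional fitting with DMSO serving as negative control and activity baseline.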

Measured: AC50

CCC(C)(C)C1CCC(O)CC1 (centres undefined)
inactive: all assays above

CCCOC(=O)c1ccc(O)cc1
inactive: [1] | [2] | [4] | [5] | [6] | [7] | [8] | [9]
active: [4] 77.7 µM | [5] 168 µM

NC(=O)N1C(=O)C(C(=O)c2cc(Cl)cs2)c2cc(F)c(Cl)cc21 (centres undefined)
inactive: [1] | [2] | [6] | [9]
active: [4] 6.05 µM | [5] 11 µM | [7] 5.53 µM | [8] 14.7 µM

OC1CCC(C2CCCCC2)CC1 (centres undefined)
active: [4] 140 µM [middle of 4 runs]
not listed: [3]
inactive: all other assays above

O=[N+]([O-])c1ccc(O)cc1
inactive: all assays above

Oc1cccc(O)c1
inactive: all assays above

c1ccc2c(c1)ccc1ccccc12
active: [7] 3.97 µM
inactive: all other assays above

NC(=O)N(O)[C@@H]1C=C[C@H](Oc2cccc(Oc3ccc(F)cc3)c2)C1
active: [4] 20.6 µM | [5] 33 µM
inactive: all other assays above

COc1ccc([N+](=O)[O-])cc1N
inactive: all assays above

COCC(C)OCC(C)O (centres undefined)
inactive: all assays above

Cc1cc(C)c(O)c(C)c1
active: [4] 27.7 µM | [5] 100 µM
not listed: [3] | [10]
inactive: all other assays above

CCCCCCCCC(=O)O
not listed: [3] | [10]
inactive: all other assays above

Cc1oc(-c2ccccc2)nc1CCOc1ccc(C[C@H](Nc2ccccc2C(=O)c2ccccc2)C(=O)O)cc1
inactive: [1] | [3] | [4] | [6]
active: [2] 18 µM | [5] 18.2 µM | [7] 36.7 µM | [8] 14.6 µM | [9] 33.1 µM | [10] 36.2 µM

CCN(CC)CCNc1ccc(CNC=O)c2sc3ccc(OC)cc3c(=O)c12
active: [1] 0.843 µM | [2] 0.508 µM | [4] 0.0735 µM | [5] 0.842 µM | [6] 0.117 µM | [7] 31.2 µM | [8] 12.3 µM | [9] 26.8 µM

Cc1cc(CCN2CCN(c3nsc4ccccc34)CC2)cc2c1NC(=O)CC2(C)C
active: [4] 4.32 µM | [5] 8.81 µM | [7] 26.9 µM | [8] 26.6 µM | [9] 33.2 µM | [10] 33.6 µM
inactive: [1] | [2] | [3] | [6]

CC(C)CCCCCCOC(=O)CCCCC(=O)OCCCCCCC(C)C
inactive: all assays above

CC(O)CO (centres undefined)
not listed: [10]
inactive: all other assays above

CCCCC(CC)COC(=O)CCCCC(=O)OCC(CC)CCCC (centres undefined)
not listed: [10]
inactive: all other assays above
